# An excerpt weighted towards active compounds, which were near 2.4% of everything screened.
# Myc binder = binders of human c-Myc; 17,000 tested, 1.5% active; small molecule microarray, His-c-Myc binding, anti-His fluorescence; P01106; calls only;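 active means spot fluorescence over background with P-value below 7% in all four replicate spots, showing protein binding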
# STAT3 SMM = binders of human STAT3. Small molecule microarray, His-STAT3 binding, anti-His fluorescence. calls only. 17,000 tested, 0.2% active;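 active means compounds whose four printed spots each show fluorescence over background unusually high for their array block, chance value under 7%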
# mut p53 SMM = binds human mutant p53 on microarray. small molecule microarray binding, anti-GST fluorescence. calls only. 17,000 tested, 0.4% active;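 active means compounds whose four printed spots each glow above background more than chance allows, each with a p-value under 7%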
# NFkB SMM = binders of human NF-kappa-B p105; Small molecule microarray, anti-His fluorescence binding; P19838; 17,000 tested, 1.3% active; AID 624139; calls only;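 active means spot fluorescence over background significantly raised, with a chance value under 7% in all four replicate spots of the compound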;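 further: probe protein is his-tagged human p50 processed subunit at 1 µg/ml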
# Target sequence (P19838 1-433 limits assumed): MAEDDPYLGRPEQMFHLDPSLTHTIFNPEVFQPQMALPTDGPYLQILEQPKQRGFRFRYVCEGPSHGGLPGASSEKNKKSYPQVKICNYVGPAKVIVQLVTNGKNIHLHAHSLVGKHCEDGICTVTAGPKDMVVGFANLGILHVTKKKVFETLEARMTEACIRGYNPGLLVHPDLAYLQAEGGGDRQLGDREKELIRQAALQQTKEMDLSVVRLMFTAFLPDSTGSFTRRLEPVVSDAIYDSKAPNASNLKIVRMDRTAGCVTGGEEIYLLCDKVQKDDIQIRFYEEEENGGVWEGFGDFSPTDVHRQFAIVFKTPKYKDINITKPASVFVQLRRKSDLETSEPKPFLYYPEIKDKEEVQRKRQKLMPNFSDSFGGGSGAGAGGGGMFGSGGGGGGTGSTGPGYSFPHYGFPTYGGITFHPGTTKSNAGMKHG
# Calls only; 0 = inactive; + = active, no number.
SMILES,Myc binder,STAT3 SMM,mut p53 SMM,NFkB SMM
C[C@@H]1CCCCO[C@H](CN(C)C(=O)CCC(F)(F)F)[C@@H](C)CN([C@H](C)CO)C(=O)c2cc(NS(=O)(=O)c3cccs3)ccc2O1,0,0,0,0
C[C@]12CCC(=O)C=C1CC[C@@H]1C2CC[C@@]2(C)C1CC[C@@H]2C(=O)CO (some centres undefined),0,0,+,0
COc1ccccc1CN1C(=O)c2ccccc2[C@@H](C(=O)NCc2ccccc2)[C@@H]1c1ccc(CO)cc1,0,0,0,0
CN1C(=O)N[C@@H]2c3ccccc3O[C@@]1(C)[C@@H]2CO[Si](C)(C)C(C)(C)C,0,0,0,0
C[C@@H]1CN([C@@H](C)CO)C(=O)c2cc(NC(=O)Nc3ccc4c(c3)OCO4)ccc2O[C@@H]1CN(C)CC1CCCCC1,0,0,0,0
O=S1(=O)NC(=NCCOCc2ccc(Cl)cc2)c2ccccc21,0,0,0,0
C[C@@H]1CCCCO[C@H](CN(C)S(=O)(=O)c2ccccc2)[C@@H](C)CN([C@@H](C)CO)C(=O)c2cc(N(C)C)ccc2O1,0,0,0,+
O=C1c2ccccc2C(=O)N1OS(=O)(=O)c1cccc2cccnc12,0,0,0,0
CC(C)(CCO[C@@H]1O[C@H](CO[C@@H]2OC[C@@H](O)[C@H](O)[C@H]2O)[C@@H](O)[C@H](O)[C@H]1O)C[C@@H]1C(C(=O)O)=CC[C@]2(C(=O)O)C1=CCC1[C@@]3(C)CC[C@H](O[C@@H]4O[C@H](CO[C@@H]5O[C@H](CO)[C@@H](O)[C@H](O)[C@H]5O)[C@@H](O)[C@H](O)[C@H]4O)C(C)(C)C3CC[C@]12C (some centres undefined),0,0,0,0
Cc1noc(C)c1S(=O)(=O)N(C)C[C@H]1OCCCC[C@@H](C)Oc2ccc(N(C)C)cc2C(=O)N([C@@H](C)CO)C[C@@H]1C,+,+,0,+
Cn1cccc1CNCCCN1CCOCC1,0,0,0,0
C[C@@H]1CN([C@@H](C)CO)C(=O)Cc2cc(NS(=O)(=O)c3ccc(Cl)cc3)ccc2O[C@@H]1CN(C)C(=O)Nc1ccc(F)cc1,+,0,0,+
COc1cc(Br)c(S(=O)(=O)NCCOc2ccc(C(C)(C)C)cc2)cc1OC,0,0,0,0
Cc1noc(C)c1NC(=O)Nc1ccc2c(c1)C(=O)N([C@@H](C)CO)C[C@@H](C)[C@H](CN(C)C(=O)C1CCCCC1)OCCCC[C@H](C)O2,+,0,0,+
COc1cccc(CNc2nc3nc(C)c(Cc4ccccc4)c(=O)n3[nH]2)c1,0,0,0,0
C[C@@H]1CN([C@H](C)CO)C(=O)Cc2cc(NS(=O)(=O)c3ccc(Cl)cc3)ccc2O[C@H]1CN(C)CC1CCCCC1,+,0,0,0
C[C@H](CO)N1C[C@H](C)[C@@H](CN(C)C(=O)NC2CCCCC2)Oc2c(NC(=O)Nc3ccc(C(F)(F)F)cc3)cccc2C1=O,+,0,0,+
CN(c1ccc(OCC(=O)O)cc1)S(=O)(=O)c1ccc(F)cc1,0,0,0,+
C[C@@H]1CN([C@@H](C)CO)C(=O)c2cccc(NC(=O)Nc3ccccc3)c2O[C@@H]1CN(C)C(=O)NC1CCCCC1,0,0,0,0
CC(C)CC(NS(=O)(=O)c1cccc2nsnc12)C(=O)O (centres undefined),+,0,0,+
CCc1ccc(C(Nc2cc(C)ccn2)c2ccc3cccnc3c2O)cc1 (centres undefined),0,0,+,0
COc1cccc2cc(C(=O)N3CCN(CCN4C(=O)c5cccc6cccc(c56)C4=O)CC3)c(=O)oc12,0,0,0,0
Cc1cccc(-n2c(N)cc(=O)nc2SCC(=O)N(c2ccccc2)c2ccccc2)c1,0,0,0,0
Cc1nn(C(=O)Cn2cc([N+](=O)[O-])cn2)c(C)c1Br,+,0,0,0
C[C@@H]1CN([C@H](C)CO)C(=O)Cc2cc(NC(=O)Nc3ccc(C(F)(F)F)cc3)ccc2O[C@@H]1CN(C)Cc1ccncc1,+,0,0,+
SMILES,Myc binder,STAT3 SMM,mut p53 SMM,NFkB SMM
CCn1c(SCC(=O)Nc2ccc(C(N)=O)cc2)nnc1-c1ccc(F)cc1,0,0,0,0
CC(C)=CCc1c(O)c(CC=C(C)C)c2c(c1O)C(=O)CC(c1ccc(O)cc1O)O2 (centres undefined),0,0,0,0
C[C@H]1CCCCO[C@@H](CN(C)C(=O)Nc2ccccc2)[C@@H](C)CN([C@@H](C)CO)C(=O)c2cc(NC(=O)C3CCCCC3)ccc2O1,+,0,0,0
C[C@H](CO)N1C[C@H](C)[C@@H](CN(C)C(=O)Nc2ccc(F)cc2)Oc2ccc(NS(=O)(=O)c3ccc(Cl)cc3)cc2CC1=O,0,0,0,0
CC1(C)CC(=O)c2c(O)cc(OCC(=O)c3ccccc3)cc2O1,0,0,0,0
C[C@H](CO)N1C[C@H](C)[C@@H](CN(C)Cc2ccc(C(F)(F)F)cc2)OCc2cnnn2CCCC1=O,+,0,0,+
O=C1O[C@H](c2ccccc2)[C@H](c2ccccc2)N2[C@H]1[C@@H](C(=O)N1CCCCCCC1)[C@]1(C(=O)Nc3ccc(C#CC4=CCCCC4)cc31)[C@H]2c1ccccc1OCCO,+,0,+,+
CC(C)=CCc1c(O)ccc2c(=O)c(-c3ccc(O)cc3)coc12,0,0,0,0
COc1cc2c(cc1OC)CN(C(=O)[C@@H]1[C@H]3C(=O)O[C@H](c4ccccc4)[C@H](c4ccccc4)N3[C@H](c3ccccc3OCCO)[C@@]13C(=O)Nc1ccc(C#CCNC(N)=O)cc13)CC2,0,0,0,+
CC(C)NC(=O)N(C)C[C@H]1OCCCC[C@H](C)Oc2ccc(NC(=O)c3ccncc3)cc2C(=O)N([C@@H](C)CO)C[C@@H]1C,+,0,0,+
CCCN(C)C[C@H]1OCCCC[C@@H](C)Oc2ccc(NS(=O)(=O)c3ccc(OC)cc3)cc2C(=O)N([C@@H](C)CO)C[C@H]1C,+,0,+,0
C=CCOC(=O)[C@H]1[C@@H]2C(=O)O[C@@H](c3ccccc3)[C@@H](c3ccccc3)N2[C@@H](c2ccc(OCCOC(=O)[C@@H]3C[C@@H]4C(=O)N[C@@H](Cc5ccccc5)C(=O)N4[C@@H]3c3cccc(OCCO)c3)cc2)[C@]12C(=O)Nc1ccccc12,0,0,0,+
CC(=O)c1cccc(NC(=O)c2ccsc2NC(=O)COc2ccccc2)c1,0,0,0,0
CC(C)=CCc1c(O)cc(O)c2c1OC(c1ccccc1)CC2=O (centres undefined),0,0,0,0
CCOc1cc(CO)c(Br)cc1OCC(=O)O,+,0,0,0
Cc1noc(C)c1NC(=O)Nc1ccc2c(c1)C(=O)N([C@@H](C)CO)C[C@H](C)[C@H](CN(C)C(=O)C1CCCCC1)OCCCC[C@H](C)O2,0,0,0,0
CCOc1ccccc1C(=O)Oc1c(S(=O)(=O)c2ccc(C)cc2)c(C)nn1-c1ccccc1,+,0,0,0
CS(=O)(=O)N(CC(=O)O)c1ccc(C23CC4CC(CC(C4)C2)C3)cc1,+,0,0,0
C[C@@H]1CN([C@H](C)CO)C(=O)c2cccc(NC(=O)Nc3ccc(C(F)(F)F)cc3)c2O[C@@H]1CN(C)C(=O)NC1CCCCC1,+,0,0,+
C[C@@H]1CN([C@@H](C)CO)C(=O)c2cc(NS(=O)(=O)c3cccs3)ccc2O[C@@H](C)CCCCO[C@@H]1CN(C)C(=O)CCC(F)(F)F,0,0,0,+
O=C(CC(C(=O)O)N1CCCCC1)Nc1cccc(Cl)c1 (centres undefined),0,0,0,0
